Data from PubChem BioAssay (Tox21).
Inconclusive results are not listed. The source made the active and inactive calls. Unless noted, calls come from the whole dose curve; as a rule, active = well fitted curve in the direction sought with a large enough effect in the repeat runs; inconclusive = weak or mixed curves; inactive = no such curve, though single readings can be large; an effect the other way counts as inactive or inconclusive.

Legend:
[1] = qHTS assay to identify small molecule agonists of the RXR signaling pathway - cell viability counter screen (AID 1159529); details: RXR-alpha-bla HEK293T viability, CellTiter-Glo, 16 h; series mostly up to 76.8 µM;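 note: HEK 293T cells carrying an RXR-alpha UAS beta-lactamase reporter; nearly all actives have a fitted effect of over 50% in size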
How it was run: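 Viability read-out for the RXR-alpha agonist qHTS: luminescent CellTiter-Glo signal after 30 min at RT. HEK 293T bla reporter cells, 2% charcoal-stripped FBS, 16 hr compound incubation; tetraoctyl ammonium bromide as cytotoxic control.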

[2] = qHTS assay to identify small molecule antagonists of the retinoid acid receptor (RAR) signaling pathway - cell viability counter screen (AID 1159551); details: C3RL4 cells viability, ATP luminescence (CellTiter-Glo), 6 h; series mostly up to 92.4 µM; note: nearly all actives have a fitted effect of over 35% in size
How it was run: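 Viability of C3RL4 cells is quantified from ATP by luminescence after 6 h treatment at 37 C with compounds and 1 uM retinol.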

[3] = qHTS assay to identify small molecule antagonists of the estrogen related receptor (ERR) signaling pathway from Tox21 library - cell viability counter screen (AID 1224834); details: ERR reporter cells viability, CellTiter-Fluor, 17.5 h; series mostly up to 92.4 µM; note: nearly all actives have a fitted effect of over 30% in size
How it was run: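 In this quantitative HTS format, ERR cells receive compounds in DMSO and are incubated for 17.5 h at 37 C. Live-cell protease activity is then detected with CellTiter-Fluor.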

[4] = target: Luciferin 4-monooxygenase (Photinus pyralis) (UniProt P08659); test: qHTS assay to identify small molecule inhibitors of firefly luciferase (AID 1224835); note: nearly all actives have a fitted effect of over 25% in size; note: potency is the fitted concentration of half-maximal effect; details: purified P. pyralis luciferase, luminescence inhibition; series mostly up to 115 µM
Luciferin 4-monooxygenase (Photinus pyralis), sequence (P08659 whole entry, looked up): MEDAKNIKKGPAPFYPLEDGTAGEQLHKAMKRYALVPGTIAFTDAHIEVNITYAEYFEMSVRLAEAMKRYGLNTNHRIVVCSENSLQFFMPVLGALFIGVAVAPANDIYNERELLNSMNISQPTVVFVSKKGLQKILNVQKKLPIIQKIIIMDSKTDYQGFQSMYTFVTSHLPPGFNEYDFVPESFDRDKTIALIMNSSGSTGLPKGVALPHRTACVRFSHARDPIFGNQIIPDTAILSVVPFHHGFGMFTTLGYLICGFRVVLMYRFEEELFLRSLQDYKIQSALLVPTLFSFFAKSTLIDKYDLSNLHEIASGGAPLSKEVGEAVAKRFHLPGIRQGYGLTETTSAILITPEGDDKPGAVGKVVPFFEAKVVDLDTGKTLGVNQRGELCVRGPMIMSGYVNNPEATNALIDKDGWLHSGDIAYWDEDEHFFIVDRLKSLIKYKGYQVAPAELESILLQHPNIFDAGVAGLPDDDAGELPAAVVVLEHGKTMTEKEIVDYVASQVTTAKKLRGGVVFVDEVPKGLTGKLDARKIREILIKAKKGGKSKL
How it was run: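 Inhibition of purified Photinus luciferase is measured by luminescence. Substrate levels (D-luciferin, ATP) sit at their KM values. Each compound is tested in a concentration series.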

[5] = qHTS assay to identify small molecule agonists of the constitutive androstane receptor (CAR) signaling pathway - cell viability counter screen (AID 1224836); details: HepG2-CYP2B6-hCAR viability, CellTiter-Fluor, 23 h, PK11195 added to every well; series mostly up to 92.4 µM; note: nearly all actives have a fitted effect of over 45% in size
How it was run: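 Multiplexed viability check: HepG2-CYP2B6-hCAR cells, 15-point compound dosing, 0.75 uM PK11195 final, 23 h at 37 C, CellTiter-Fluor fluorescence.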

[6] = qHTS assay to identify small molecule antagonists of the constitutive androstane receptor (CAR) signaling pathway - cell viability counter screen (AID 1224837); details: HepG2-CYP2B6-hCAR viability, CellTiter-Fluor, 23 h, co-treated with 50 nM CITCO; series mostly up to 92.4 µM; note: nearly all actives have a fitted effect of over 45% in size
How it was run: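 In quantitative HTS format, compounds at 15 concentrations were applied to HepG2 cells double-transfected with hCAR and CYP2B6-2.2kb under 50 nM CITCO stimulation; live-cell protease activity was read after 23 hr via CellTiter-Fluor.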

[7] = qHTS assay to identify small molecule antagonists of the estrogen related receptor signaling pathway with the pleiotropic PPARgamma coactivator (PGC) from Tox21 10K library - cell viability counter screen (AID 1224840; active = well fitted cell-killing curve with a large enough effect in the repeat runs, not every such curve was filed as active; note: nearly all actives have a fitted effect of over 40% in size); details: PGC/ERR reporter cells viability, CellTiter-Fluor, 17.5 h; series mostly up to 92.4 µM
How it was run: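 Viability counter screen, PGC/ERR cells: 17.5 h compound exposure at 37 C, CellTiter-Fluor fluorescence endpoint.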

[8] = qHTS assay to identify small molecule antagonists of the estrogen related receptor signaling pathway with the pleiotropic PPARgamma coactivator (PGC) from Tox21 10K library (AID 1224841; call rule not given here; note: actives are mostly falling curves and most rising ones were filed inactive; nearly all actives have a fitted effect of over 50% in size); details: PGC/ERR reporter cell line, ONE-Glo luciferase, 18 h; series mostly up to 92.4 µM
How it was run: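 In the PGC/ERR line, DMSO solutions of test chemicals are pin-delivered to 2,000 cells/well six hours after dispensing. Following eighteen hours' incubation, One-Glo reagent is added and luminescence recorded.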

[9] = qHTS assay to identify small molecule agonists of the estrogen related receptor signaling pathway with the pleiotropic PPARgamma coactivator (PGC) from Tox21 10K library (AID 1224842); details: PGC/ERR reporter cell line, luciferase ONE-Glo, 18 h; series mostly up to 92.4 µM; note: nearly all actives have a fitted effect of over 15% in size
How it was run: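 Luminescence from One-Glo (30 min, room temperature) measured after PGC/ERR cells had 18 h at 37 C with pinned compound (23 nL in DMSO). Cells had been seeded at 2,000 per well and pre-incubated 6 h.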

[10] = target: Nuclear receptor subfamily 1 group I member 3 (Homo sapiens) (UniProt Q14994); test: qHTS assay to identify small molecule antagonists of the constitutive androstane receptor (CAR) signaling pathway (AID 1224838); details: HepG2-CYP2B6-hCAR luciferase, CITCO-stimulated, 24 h; series mostly up to 92.4 µM; note: nearly all actives have a fitted effect of over 40% in size
Nuclear receptor subfamily 1 group I member 3 (Homo sapiens), sequence (Q14994 whole entry, looked up): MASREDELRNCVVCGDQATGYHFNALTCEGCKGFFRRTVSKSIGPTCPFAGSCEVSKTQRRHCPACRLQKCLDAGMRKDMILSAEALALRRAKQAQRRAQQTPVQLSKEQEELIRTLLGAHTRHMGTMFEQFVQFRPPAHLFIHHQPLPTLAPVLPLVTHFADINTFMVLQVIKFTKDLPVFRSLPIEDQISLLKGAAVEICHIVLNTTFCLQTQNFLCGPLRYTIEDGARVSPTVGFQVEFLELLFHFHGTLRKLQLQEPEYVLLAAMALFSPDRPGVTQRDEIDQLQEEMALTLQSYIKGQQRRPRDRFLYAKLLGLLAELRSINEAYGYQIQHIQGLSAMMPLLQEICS
How it was run: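 CITCO-stimulated (50 nM final) HepG2 cells stably transfected with hCAR and CYP2B6-2.2kb luciferase were exposed to compounds at 15 concentrations for 24 h at 37 C/5% CO2. A luciferase reagent was added and luminescence recorded after 30 min.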

[11] = target: Nuclear receptor subfamily 1 group I member 3 (Homo sapiens) (UniProt Q14994); test: qHTS assay to identify small molecule agonists of the constitutive androstane receptor (CAR) signaling pathway (AID 1224839); details: HepG2 hCAR CYP2B6-luciferase, agonist mode, 24 h; series mostly up to 92.4 µM;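 note: HepG2 cells stably carrying human CAR and a CYP2B6 luciferase reporter; nearly all actives have a fitted effect of over 15% in size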
How it was run: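 Using human hepatoma HepG2 cells engineered with hCAR and a CYP2B6-2.2kb reporter, 15-concentration compound series were incubated 24 h alongside PK11195 at 0.75 uM final, with luminescence quantified afterwards.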

[12] = qHTS assay to identify small molecule antagonists of the estrogen related receptor (ERR) signaling pathway - cell viability counter screen (AID 1224818); details: ERR reporter cell line viability counter screen; series mostly up to 46.1 µM
How it was run: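 Cytotoxicity check run alongside the ERR antagonist screen: cells exposed to test compounds 17.5 h at 37 C, viability taken as CellTiter-Fluor fluorescence intensity.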

[13] = qHTS assay to identify small molecule antagonists of the estrogen related receptor signaling pathway with the pleiotropic PPARgamma coactivator (PGC) cell viability counter screen (AID 1224822); details: ERR/PGC reporter cell line viability counter screen; series mostly up to 46.1 µM
How it was run: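 Viable cell signal (CellTiter-Fluor, 30 min, 37 C/5% CO2) was measured in PGC/ERR cells after a 17.5 h compound incubation.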

Measured: Potency

CC1(C)SC(C)(C)SC(C)(C)S1
not listed: [10] | [11] | [12] | [13]
inactive: all other assays above

OC1OC[C@@H](O)[C@H](O)[C@H]1O (stereo partly specified)
not listed: [8] | [9] | [12] | [13]
inactive: all other assays above

CC(=O)N[C@@H](CCC(N)=O)C(=O)O
inactive: [1] | [2] | [3] | [5] | [11] | [7]

C=C(C)C(=O)NCCCN(C)C
inactive: [1] | [2] | [3] | [4] | [5] | [6] | [7]

CC1(C)OC(=O)Nc2ccc(Br)cc21
inactive: [1] | [2] | [4] | [5] | [6] | [7]

Nc1[nH]c(=O)ncc1F
not listed: [10] | [11] | [12] | [13]
inactive: all other assays above

O=C(O)CCNC(=O)c1ccc(N=Nc2ccc(O)c(C(=O)O)c2)cc1
active: [4] 30.9 µM
inactive: [1] | [2] | [5] | [10] | [11] | [7]

c1ccc(CCCc2ccccn2)cc1
not listed: [4] | [9] | [11] | [12] | [13]
inactive: all other assays above

COc1cc(C(=O)N2CCOCC2)cc(OC)c1OC
inactive: [1] | [2] | [3] | [4] | [5] | [6] | [7]

Cc1c(F)cc2c(=O)c(C(=O)O)cn3c2c1CCC3C (stereo unspecified)
not listed: [3] | [8] | [10] | [12] | [13]
inactive: all other assays above

CC(C)CCCCCCN
not listed: [3] | [8] | [9] | [12] | [13]
inactive: all other assays above

CC(C)=CC(=O)O
inactive: [1] | [2] | [4] | [5] | [6] | [10] | [7]

CC(C)CCCC(C)NCCC(C)C (stereo unspecified)
not listed: [10] | [11] | [12] | [13]
inactive: all other assays above

CC(C)(C)CC(C)(C)N
inactive: [1] | [2] | [3] | [4] | [5] | [7]

NC(N)=NS(=O)(=O)c1ccc(N)cc1
inactive: [1] | [2] | [4] | [5] | [6] | [7]

CC(=O)c1ccc(C)cc1
not listed: [8] | [9] | [12] | [13]
inactive: all other assays above

CCCCCCCCCCCCCCCCCCOCC(O)CO (stereo unspecified)
inactive: [1] | [2] | [3] | [5] | [6] | [11] | [7]

C=CCn1c(=O)n([C@@H]2O[C@H](CO)[C@@H](O)[C@H]2O)c2nc(N)[nH]c(=O)c21
inactive: [1] | [2] | [3] | [4] | [5] | [6] | [7]

OCC(O)[C@@H](O)[C@H](O)[C@H](O)CO[C@H]1O[C@H](CO)[C@@H](O)[C@H](O)[C@H]1O (stereo partly specified)
inactive: [1] | [2] | [4] | [5] | [6] | [7]

Nc1cc(C(Cl)=C(Cl)Cl)c(S(N)(=O)=O)cc1S(N)(=O)=O
inactive: [1] | [2] | [3] | [4] | [5] | [7]

CCN(CC)C(=O)c1ccc(O)c(OC)c1
not listed: [2] | [8] | [9] | [11]
inactive: all other assays above
